A selection: hits, their analogues and other compounds. The true share with any hit is near 7.7%.
FMDV antiviral – foot and mouth disease virus antiviral activity; Potency, µM (top dose mostly 57.9 µM), for inactives: at the top dose activity change, negative = inhibition, most hits filed as inhibitors; AID 1159524; actives 1.2% (n = 410,000); FMDV antiviral cell-based qHTS; calls by dose curve; tested in HEK293T cells; also: read-out not given here; potency is read from the fitted curve at half-maximal effect; nearly all actives have a fitted effect of over 45% in size
Sm TGR block – blocks Schistosoma mansoni thioredoxin glutathione reductase; Q962Y6; actives 3% (n = 360,000); Potency, µM (top dose mostly 114 µM), inactives show at the highest dose activity change, negative = inhibition, actives largely listed as inhibitors; purified TGR, DTNB reduction, TNB absorbance 405 nm; also: potency is read from the fitted curve at half-maximal effect; nearly all actives have a fitted effect of over 60% in size
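Kinetic colorimetric format: TGR-catalysed, NADPH-driven DTNB reduction monitored via TNB absorbance. Enzyme dispensed at 20 nM; compound exposure 15 min at room temperature before reaction start.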
Tb PYK inh – inhibitors of Trypanosoma brucei pyruvate kinase; Q57TT1; TbPYK enzyme, Kinase-Glo Plus ATP luminescence, 45 min; Potency, µM (doses to about 76.8 µM), for the others: at the highest dose activity, negative = inhibition, most hits filed as inhibitors; actives 0.12% (n = 410,000); also: potency is read from the fitted curve at half-maximal effect; nearly all actives have a fitted effect of over 50% in size
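Glycolytic pyruvate kinase of T. brucei was incubated with substrate, test compound and 130 uM ADP for 45 minutes at room temperature. Luminescent Kinase-Glo Plus signal was measured after 10 minutes.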
FBPA Giardia inh – inhibitors of Giardia lamblia fructose-1,6-bisphosphate aldolase | A8B2U2 | purified Giardia FBPA | Potency, µM (titrated, usually from 59.6 µM), without a hit: at the top dose activity, negative = inhibition, most hits filed as inhibitors | actives 0.71% (n = 290,000) | AID 2451; also: potency is read from the fitted curve at half-maximal effect; nearly all actives have a fitted effect of over 55% in size
Target sequence (A8B2U2 whole entry, looked up): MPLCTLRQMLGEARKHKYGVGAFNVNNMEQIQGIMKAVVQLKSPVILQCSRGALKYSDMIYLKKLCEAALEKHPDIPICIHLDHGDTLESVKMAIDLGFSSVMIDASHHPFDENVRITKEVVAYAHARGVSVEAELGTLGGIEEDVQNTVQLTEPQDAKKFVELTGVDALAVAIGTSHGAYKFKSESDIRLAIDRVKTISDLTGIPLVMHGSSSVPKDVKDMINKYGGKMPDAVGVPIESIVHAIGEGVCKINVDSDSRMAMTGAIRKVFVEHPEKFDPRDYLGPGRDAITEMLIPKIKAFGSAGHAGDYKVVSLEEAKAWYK
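Giardia FBPA (40 nM reagent) was preincubated 10 min at RT with compound (up to 57.5 uM final), then substrate plus GAPDH/TPI/NAD/arsenate coupling system with diaphorase/resazurin was added; resorufin fluorescence (525/598 nm) was read after 20 min.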
HCMV inh – human cytomegalovirus inhibition; HFF cells, HCMV-luciferase reporter, 72 h; stronger effect = lower value; activity change, negative = inhibition, % at 57.5 µM; actives 4.5% (n = 410,000); AID 1259415; in the data active = activity change below about -60%; inconclusive = no clear call, values can overlap the other calls; inactive = above about -39%
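Two-dose cell screen: HFF monolayers treated with compounds and infected with luciferase-expressing HCMV at 1 PFU/cell, 72 h at 37C, then lysed for luciferase measurement.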
RE007 growth inh – less growth of the S. pombe RE007 Vpr strain; AID 651644; Potency, µM (top dose mostly 92.2 µM), inactives show at the highest dose activity change, negative = less growth, usual class: inhibitors; actives 0.21% (n = 360,000); S. pombe RE007 Vpr strain, BacTiter-Glo ATP luminescence, 24 h; active = well fitted falling curve with a large enough effect; inconclusive = small, poorly fitted or top-dose-only effect; inactive = no such curve, though single readings can be large or run the other way; also: potency is read from the fitted curve at half-maximal effect; nearly all actives have a fitted effect of over 50% in size
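Fission yeast strain RE007, carrying one chromosomally integrated HIV-1 vpr copy, was seeded at OD 0.01 in PMG+AL medium with 23 nL pinned compound. After 24 h at 30 °C and 99% humidity, viability was read by BacTiter-Glo luminescence.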
* = called active by the depositor; ? = inconclusive; nt = no result given; ! = a repeat was not active; [ ] = dose if it differs, or a comment. Unless noted, calls follow the shape of the dose curve; as a rule, active = well fitted curve in the direction sought with a large enough effect; inconclusive = small, poorly fitted or top-dose-only effect, or another doubt; inactive = no such curve, though single readings can be large; an effect the other way counts as inactive or inconclusive. % is scaled to controls: 0 for no effect and ±100 for the full control effect.

SMILES	FMDV antiviral	Sm TGR block	Tb PYK inh	FBPA Giardia inh	HCMV inh	RE007 growth inh
O=C(CCS(=O)(=O)c1ccccc1)Nc1nncs1	-1%	20µM*	-1%	-6%	0	-14%
COc1ccc(OCCNC(=S)Nc2cccc3ccccc23)cc1	-16%	3%	-4%	-2%	-84*	-7%
COc1ccc(NC(=O)Cn2nnc(C(=O)NCCc3ccccc3)c2N)cc1	5%	-12%	2%	-2%	-64*!	-5%
COc1ccccc1C(=O)NCCC(=O)N1CCN(c2ccc(C(F)(F)F)cn2)CC1	?	0%	-3%	nt	-85*	-8%
CCc1ccc(CN2CCC(C(=O)Nc3ccc(Oc4ccccc4)nc3)CC2)o1	?	-33%	-5%	-9%	-72*	11%
CCOC(=O)c1ccc(NC(=S)NNC(C)(C)C)cc1	87%	?	-22%	4%	-74*	-14%
CC(C)NS(=O)(=O)c1ccc(OCC(=O)N2CCCC2)cc1	nt	4%	-6%	4%	27	-10%
O=C(O)CCCN1C(=O)/C(=C\c2ccc(-c3nc4ccccc4s3)o2)SC1=S	-9%	35µM*	0%	?	?	4%
CC(C)(C)c1ccc(-n2nc(C(N)=O)c(O)cc2=O)cc1	-10%	0%	-18%	-8%	3	-8%
O=[N+]([O-])/C(C(Cl)=C(Cl)Cl)=C(/NC1CC1)Sc1ccccc1	43%	4µM*	-11%	?	-38	-6%
Cc1cc(/C=C2/SC(=S)N(c3ccc([N+](=O)[O-])cc3)C2=O)c(C)n1-c1cccnc1	?	0%	-5%	-8%	-83*	7%
Cc1ccc(Sc2ccc(C(=O)N3CCOCC3)cc2[N+](=O)[O-])cc1	-22%	-5%	2%	13%	-75*	-10%
O=C(Nc1nccs1)C1CC(=O)N(CCc2ccc(F)cc2)C1 (configuration not stated)	-14%	-2%	3%	1%	-62*	21%
CC(C)C(C(=O)NCc1ccco1)N(C(=O)CNS(=O)(=O)c1ccc(Cl)cc1)C1CCCC1 (configuration not stated)	-14%	45µM*	1%	-15%	-2	0%
CCn1c(-c2ccc(N)cc2)nc2ccccc21	16%	1%	-3%	-12%	161	-4%
COc1cccc(-c2noc(-c3cc(C(C)C)[nH]n3)n2)c1OC	21%	2%	-5%	nt	45	nt
COc1cccc(C2(CC(=O)N3CCN(c4nonc4C)CC3)CC(=O)N(C3CCCC3)C2=O)c1 (configuration not stated)	32%	nt	nt	nt	nt	nt
COc1cccc(-c2nc(SCC(=O)NC3CCCC3)c(-c3ccccc3)[nH]2)c1	0%	8%	-1%	nt	-30	nt
Cc1cccc(NC(=O)CN2C(=O)c3cccc4cccc2c34)c1C	0%	1%	1%	nt	7	nt
Cn1c(SCC(=O)N2CCN(c3ccccc3)CC2)nnc1-c1cc2ccccc2o1	3.5µM*	-1%	0%	0%	-66*	1%
CC(CCc1ccco1)NC(=O)Cn1ncc2c1-c1ccccc1OC2 (configuration not stated)	-14%	50µM*	-7%	-3%	-16	-1%
Cc1nnc(N2CCN(c3ccccc3)CC2)c2c1nnn2Cc1ccc(F)cc1	?	-3%	-8%	nt	4	nt
CCCCCCC(O)C/C=C\CCCCCCCC(=O)O (configuration not stated)	nt	nt	5%	nt	nt	nt
CCOC(=O)N1CCN(CC(O)COCCC23CC4CC(CC(C4)C2)C3)CC1 (configuration not stated)	?	2%	0%	-6%	-62*	12%
COCCCNC(=O)c1ccc(Cn2c(=O)c3cccn3c3cccnc32)cc1	9%	6%	-7%	nt	8	nt
SMILES	FMDV antiviral	Sm TGR block	Tb PYK inh	FBPA Giardia inh	HCMV inh	RE007 growth inh
CN1C=CC(=C2C(=O)c3ccccc3C2=O)C=C1	nt	-2%[11.4 µM]	nt	-3%	nt	nt
O=C(NNS(=O)(=O)c1ccc2ccccc2c1)C1CCN(Cc2ccccc2)CC1	-17%	-1%	2%	-2%	-107*	-5%
Cc1ccc(-c2nnc(Nc3cccc(O)c3)c3ccccc23)cc1S(=O)(=O)N1CCOCC1	-48%	7%	-3%	nt	-61*	nt
CCOc1ccc(NC(=O)Cn2c3ncccc3c(=O)n2-c2ccc(CC)cc2)cc1	-29%	-1%	-6%	nt	-28	nt
Cc1ccc(-c2nc(C)c(CCNS(=O)(=O)c3ccc(F)c(C(F)(F)F)c3)s2)cc1	42%	-13%	7%	nt	-33	nt
COc1cc(CNCCSc2nnnn2C)ccc1OCc1ccc(F)cc1	0%	18%	-5%	nt	-77*	nt
O=C(COc1ccccc1F)N1N=C(c2cccs2)CC1c1ccco1 (configuration not stated)	5%	25µM*	-4%	nt	-24	13%
C/C=C\C=C/C(=O)Nc1cccc(C2=NOC3(C2)C[C@@H](C(N)=O)N(C(=O)C2(C)CC2)C3)c1 (some centres not stated)	5%	1.8µM*	-30%	-12%	45	-4%
Cc1ccc(Cl)cc1N1CCN(C(=O)c2cc(S(=O)(=O)N3CCCC3)c[nH]2)CC1	-6%	6%	3%	nt	16	nt
C=C(c1ccc2nc(NC(=O)OC)[nH]c2c1)c1cccs1	12%	nt	-5%	nt	-88*	9%
COc1ccccc1C(=O)Nc1nc2ccc(S(C)(=O)=O)cc2s1	8%	-1%	-5%	5%	-1	-5%
O=C1CCCCN1CCC(=O)N1CCOc2ccc(C(O)C3CCCCC3)cc2C1 (configuration not stated)	-13%	nt	nt	nt	nt	nt
CCOC(=O)c1c(C)[nH]c(C(=O)N/N=C\c2ccccc2O)c1C	12%	-2%	-2%	-15%	-100*	-10%
COc1ccccc1NC(=O)c1ccc([N+](=O)[O-])o1	-26%	nt	3%	nt	-63*	?
O=C(CSc1nnc(NC2CC2)s1)Nc1ccc(N2CCOCC2)cc1	-10%	3%	1%	nt	-37	-12%
COc1ccc(NC(=O)/C=C/c2cc(OC)c(OC)c(OC)c2)cn1	9%	45µM*	-10%	1%	-32	-5%
COc1ccc(CNC(=O)C2CCN(S(=O)(=O)N3CCCCC3)CC2)cc1	-18%	0%	6%	13%	0	-2%
O=C(NCc1ccccc1)C(c1ccc(O)cc1)N(C(=O)c1cnccn1)c1ccccc1 (configuration not stated)	-14%	6%	4%	9%	-7	19%
CC1(C)Oc2ccc3ccc(=O)oc3c2C(N2CCCCC2)C1O (configuration not stated)	-15%	35µM*	0%	-28%	1	6%
COc1ccccc1NC(=O)Nc1nc(CC(=O)NCc2ccc(F)cc2)cs1	40µM*	-13%	-4%	nt	-40	2%
CCOc1ccc(C(C)=O)cc1CN1C(=O)C(=O)N(CC)C1=O	14µM*	-33%	3%	1%	?	0%
COc1ccccc1C1CCCN1Cc1nc(-c2cc3c(cc2Cl)OCO3)oc1C (configuration not stated)	-20%	-3%	1%	-21%	-24	-20%
